HT1080 IDH1KD tx = HT-1080 IDH1 knockdown cell toxicity (counter line) | Potency, µM (highest dose often 46.1 µM), most hits filed as cytotoxic | HT-1080 IDH1 knockdown viability, ATP luminescence, 48 h | 360,000 compounds, 2% hits
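After a 2 h attachment period, IDH1KD HT-1080 cells took pin-transferred compound for 48 h at 37 °C; ATP-based luminescence after 10 min room-temperature reagent incubation reported viability.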
IL1B secr inh = inhibitors of inflammasome signaling (IL-1 beta secretion) | THP-1 LPS/ATP IL-1B secretion, AlphaLISA, 16 h; active compounds read low | activity change, % at 57.5 µM | 360,000 compounds, 4.7% hits; in the data active means activity change below about -50%; inconclusive means mostly about -30% to -49%
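Secreted IL-1B measured by AlphaLISA bead assay after 16 h compound exposure of THP-1 cells; compounds (final up to 57.5 uM) added 1 h before LPS (250 ng/mL) and ATP (1.25 mM) stimulation; lower signal means less secretion.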
HT1080NT lethal = kills 2HG-producing HT-1080-NT fibrosarcoma cells; AID 686970; Potency, µM (series often up to 46.1 µM), usual class: cytotoxic; 360,000 compounds, 1.6% hits; HT-1080-NT fibrosarcoma viability, CellTiter-Glo ATP luminescence, 48 h;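 further: NT is the 2HG producing partner of a matched IDH1 knockdown line; nearly all actives have a fitted effect of over 55% in size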
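Viability by CellTiter-Glo luminescence after 48 h compound exposure at 37C of HT-1080-NT cells (750/well, RPMI, 5% FBS). % activity scaled between DMSO wells and medium-only wells, then curve-fitted and categorized by curve class.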
TDP1 cell noCPT = qHTS for Inhibitors of human tyrosyl-DNA phosphodiesterase 1 (TDP1): qHTS in cells in absence of CPT; DT40 Tdp1-/- hTDP1 cells, no CPT, ATP luminescence, 48 h; Potency, µM (highest dose often 46.2 µM), usual class: inhibitors; 420,000 compounds, 15% hits; AID 686978, 2013; further: nearly all actives have a fitted effect of over 55% in size
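No-CPT arm: Tdp1-/-;hTDP1 DT40 cells (400/well) plus compounds, incubated ≥48 hr at 37 °C. Readout CellTiter-Glo luminescence.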
TDP1 cell CPT = growth inhibition of DT40 Tdp1-/-;hTDP1 cells with camptothecin (screen for TDP1 inhibitors); chicken DT40 Tdp1-/-;hTDP1 cells + 20 nM CPT, ATP luminescence, 48 h; Potency, µM (series often up to 46.2 µM), most hits filed as inhibitors; 420,000 compounds, 12% hits; AID 686979; further: nearly all actives have a fitted effect of over 55% in size
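Chicken DT40 Tdp1-/- cells stably complemented with human TDP1 were seeded at 400 cells/well in medium containing 20 nM camptothecin, exposed to pin-transferred compounds, and grown at 37 °C for at least 48 hr. Viability was read as ATP luminescence.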
Large screens that a line does not name were inactive. In the library only some 19% were active in any assay of this set; here they are far more common. Unless noted, the call rests on the fitted dose curve; in most records, active means well fitted curve in the direction sought with a large enough effect; inconclusive means small, poorly fitted or top-dose-only effect, or another doubt; inactive means no such curve, though single readings can be large; an effect the other way counts as inactive or inconclusive.

NC(=O)CC(NC(=O)c1ccc(Br)cc1)c1ccc(N2CCC(Cc3ccccc3)CC2)c([N+](=O)[O-])c1 (centres undefined)	HT1080 IDH1KD tx inconclusive, TDP1 cell CPT 16µM
CN1CCN(c2ccc(C(CC(N)=O)NC(=O)Cc3cccc4ccccc34)cc2[N+](=O)[O-])CC1 (centres undefined)	none
CC(OC(=O)c1ccc(Cl)c([N+](=O)[O-])c1)C(=O)N1CCN(Cc2ccccc2)CC1 (centres undefined)	IL1B secr inh -95.7, TDP1 cell noCPT inconclusive, TDP1 cell CPT inconclusive
Cc1ccc(Cc2c(-c3ccc(Cl)cc3)nc3ccc(Cl)cn23)cc1	TDP1 cell noCPT 20.6µM, TDP1 cell CPT inconclusive
C/C=C(\C)C(=O)OC(C)(C)[C@H]1Cc2cc3ccc(=O)oc3cc2O1	TDP1 cell noCPT inconclusive, TDP1 cell CPT 23.1µM
CCN(CC)CCNC(=O)c1cn(-c2ccccc2)nc1-c1cccs1	none
CC1C(=O)N(Cc2cn(CCC3OCCO3)nn2)CCS(=O)(=O)N1Cc1ccc(-c2ccncc2)cc1 (centres undefined)	none
CCC(=O)N1Cc2cc(C(=O)NCC(F)(F)F)nc(-c3cccc(-c4cncnc4)c3)c2[C@@H]1CCO	HT1080 IDH1KD tx inconclusive, TDP1 cell noCPT inconclusive, TDP1 cell CPT 21µM
O=C(c1ccc(F)cc1)C1CCN(C(=O)c2ccccc2)CC1	IL1B secr inh inconclusive, TDP1 cell noCPT inconclusive
CC(=O)Nc1ccc(C2=CC(=O)C[C@H](c3ccc(Cl)cc3)C2)cc1	IL1B secr inh inconclusive, TDP1 cell noCPT 16µM, TDP1 cell CPT 18µM
O=C(O)c1cccc(-c2csc(C(O)c3ccccc3)n2)c1 (centres undefined)	none
Cc1cc(C)c(/C([O-])=C(/C(=S)Nc2ccc(SC(F)F)cc2)[n+]2ccccc2)cc1C	TDP1 cell CPT inconclusive
COC(=O)C1=C(C)NC(C)=C(C(=O)OCCN2CCN(C(c3ccccc3)c3ccccc3)CC2)C1c1cccc([N+](=O)[O-])c1 (centres undefined)	TDP1 cell noCPT 4.73µM, TDP1 cell CPT 6.68µM (no result: HT1080 IDH1KD tx, IL1B secr inh, HT1080NT lethal)
NS(=O)(=O)c1ccc(NCc2cc(Cl)ccc2OCc2ccc(F)cc2)cc1	HT1080 IDH1KD tx inconclusive, IL1B secr inh -57, HT1080NT lethal inconclusive, TDP1 cell noCPT inconclusive, TDP1 cell CPT inconclusive
CCCCn1cnc2c(sc3nc4c(cc32)CSC(C)(C)C4)c1=O	TDP1 cell noCPT inconclusive, TDP1 cell CPT inconclusive
Cc1ccc(NC(=O)c2c(C)oc3ncn(CC(C)C)c(=O)c23)nc1	TDP1 cell noCPT 9.2µM, TDP1 cell CPT 13µM (no result: HT1080 IDH1KD tx, IL1B secr inh, HT1080NT lethal)
Cc1ccc(/C=N/NC(=O)CCCOc2ccc(Cl)cc2Cl)cc1	HT1080 IDH1KD tx 14.6µM, IL1B secr inh -77.0, HT1080NT lethal 14.6µM, TDP1 cell noCPT 10.3µM, TDP1 cell CPT 8.2µM
COc1ccc(N2CCN(C(=O)c3ccc(CS(=O)(=O)c4ccccc4C)o3)CC2)cc1	HT1080 IDH1KD tx inconclusive, TDP1 cell noCPT inconclusive, TDP1 cell CPT inconclusive
CCOc1ccc(-c2cc(C(=O)N3CCCC3)c3ccccc3n2)cc1	TDP1 cell noCPT 23µM, TDP1 cell CPT inconclusive
Cn1cc(CN2CCC(C(=O)Nc3cccc(-c4cccc(F)c4)c3)CC2)cn1	HT1080 IDH1KD tx 23µM, HT1080NT lethal 21µM, TDP1 cell noCPT inconclusive, TDP1 cell CPT inconclusive
CN(C)CCOC1c2ccccc2C=Cc2ccccc21	none
COc1ccc(CN(C)CC(=O)N(C)CC(=O)Nc2ccccc2Br)cc1F	TDP1 cell noCPT inconclusive
O=C(N/N=C/c1c(O)ccc2ccccc12)Nc1ccccc1	TDP1 cell noCPT 15µM, TDP1 cell CPT 26µM
CN(C)C(=S)N=c1ssc(=S)n1Cc1ccccc1	HT1080 IDH1KD tx 8.2µM, HT1080NT lethal 5.8µM, TDP1 cell noCPT 3.7µM, TDP1 cell CPT 2.6µM
CCOc1cc(-c2nc(-c3ccccc3OC)no2)cc(OCC)c1OCC	IL1B secr inh inconclusive, TDP1 cell noCPT 29µM, TDP1 cell CPT inconclusive
CCCCNC(=S)N1CCN(C(c2ccccc2)c2ccccc2)CC1	HT1080NT lethal inconclusive, TDP1 cell noCPT inconclusive, TDP1 cell CPT inconclusive
COCCn1c(SCC(=O)Nc2cccc(C(=O)OC)c2)nc2ccccc2c1=O	TDP1 cell noCPT inconclusive, TDP1 cell CPT 20.6µM
CC(NC(=O)c1ccco1)c1nnc2n1CCN(Cc1cccc(Cl)c1)CC2 (centres undefined)	none (no result: HT1080 IDH1KD tx, IL1B secr inh, HT1080NT lethal)
COc1ccc(N2C(=O)[C@@H]3C[C@H]2CN3Cc2ccc3nccnc3c2)cc1Cl	TDP1 cell noCPT inconclusive (no result: HT1080 IDH1KD tx, IL1B secr inh, HT1080NT lethal)
COc1ccc(N(CC(=O)Nc2ccc(C)cc2)S(=O)(=O)c2c(C)noc2C)cc1	TDP1 cell noCPT inconclusive, TDP1 cell CPT inconclusive
CCOC(=O)c1c(C)[nH]c(C)c1S(=O)(=O)N1CCC(C(=O)NCc2ccccc2Cl)CC1	none (no result: HT1080 IDH1KD tx, IL1B secr inh, HT1080NT lethal)
COc1ccccc1C(=O)COC(=O)Cn1[nH]c(=O)c2ccccc2c1=O	none
O=C(O)c1ccc(NS(=O)(=O)c2ccc(Cl)c(C(=O)Nc3ccccc3[N+](=O)[O-])c2)cc1	none
NC(=S)N/N=C/c1ccc(-n2nncc2-c2ccc(Cl)cc2)cc1	IL1B secr inh -70, TDP1 cell noCPT inconclusive
CCOC(=O)N1CCN(C(=O)CS(=O)Cc2nc(-c3ccc(C)cc3)oc2C)CC1 (centres undefined)	none
O=C(CSc1nnc(-c2ccccc2F)o1)Nc1ccc(N2CCOCC2)cc1	none
CN(C)c1ccnc(-c2cccc(NS(C)(=O)=O)c2)n1	none (no result: HT1080 IDH1KD tx, IL1B secr inh, HT1080NT lethal)
COc1cc(C(=O)Oc2cccc(Nc3ncnc4ccccc34)c2)cc(OC)c1OC	IL1B secr inh -95, HT1080NT lethal inconclusive, TDP1 cell noCPT 16µM, TDP1 cell CPT 23µM
CC(C)(C)C1CCc2c(sc(NC(=O)c3noc4c3CCCC4)c2C#N)C1 (centres undefined)	none (no result: HT1080 IDH1KD tx, IL1B secr inh, HT1080NT lethal)
O=C(Nc1cccc(Cl)c1)c1ccc2nc(Cc3ccccc3)oc2c1	TDP1 cell noCPT 20.6µM, TDP1 cell CPT 20.6µM (no result: HT1080 IDH1KD tx, IL1B secr inh, HT1080NT lethal)
COc1cccc(-c2cnc(C(O)c3ccc(C(C)(C)C)cc3)[nH]2)c1 (centres undefined)	HT1080 IDH1KD tx inconclusive, HT1080NT lethal inconclusive, TDP1 cell noCPT 18µM, TDP1 cell CPT inconclusive
CC(C)(C)NC(=O)Nc1ccc(Cn2cc(C(F)(F)F)ccc2=O)cc1	TDP1 cell noCPT inconclusive, TDP1 cell CPT 21µM
